# Compounds with a hit are over-represented: about 0.86% of the library has one in this group of screens.
# APE1 inh: qHTS Assay for Inhibitors of the Human Apurinic/apyrimidinic Endonuclease 1 (APE1); DNA repair nuclease/redox regulator APEX1 (Homo sapiens), P27695; recombinant APE1, TAMRA/BHQ-2 abasic DNA cleavage fluorescence; Potency, µM (top dose mostly 65.8 µM), for inactives: top-dose activity change, negative = inhibition, hits mostly inhibitors; hit rate 0.35% among 350,000; AID 2517, 2012;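 note: plate controls were vehicle for no effect and reference inhibitor for full effect; nearly all actives have a fitted effect of over 55% in size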
#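 Activity was derived from the fluorescence gain between first and third kinetic reads (60 s intervals, ex 525/em 598 nm) after 50 nM THF-abasic TAMRA/BHQ-2 duplex was added to 0.75 nM APE1 preincubated 15 min with compound.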
# BLM inh: qHTS Assay for Inhibitors of Bloom's syndrome helicase (BLM) | RecQ-like DNA helicase BLM (Homo sapiens), P54132 | recombinant BLM DNA unwinding, fluorescence dequenching | Potency, µM (series often up to 56.1 µM), without a hit: top-dose activity change, negative = inhibition, most hits filed as inhibitors | hit rate 0.2% among 350,000 | AID 2528, 2010;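 note: plate controls were vehicle for no effect and no enzyme for full effect; nearly all actives have a fitted effect of over 35% in size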
# RECQ1 helicase: qHTS Assay for Inhibitors of RecQ-Like Dna Helicase 1 (RECQ1); ATP-dependent DNA helicase Q1 (Homo sapiens), P46063; Potency, µM (top dose mostly 57.3 µM), for inactives: top-dose activity, negative = inhibition, actives largely listed as inhibitors; RECQ1 DNA unwinding, red fluorescence kinetic read; hit rate 0.54% among 240,000; AID 2549, 2010;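 note: plate controls were vehicle for no effect and no enzyme for full effect; nearly all actives have a fitted effect of over 30% in size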
# Target sequence (P46063 whole entry, looked up): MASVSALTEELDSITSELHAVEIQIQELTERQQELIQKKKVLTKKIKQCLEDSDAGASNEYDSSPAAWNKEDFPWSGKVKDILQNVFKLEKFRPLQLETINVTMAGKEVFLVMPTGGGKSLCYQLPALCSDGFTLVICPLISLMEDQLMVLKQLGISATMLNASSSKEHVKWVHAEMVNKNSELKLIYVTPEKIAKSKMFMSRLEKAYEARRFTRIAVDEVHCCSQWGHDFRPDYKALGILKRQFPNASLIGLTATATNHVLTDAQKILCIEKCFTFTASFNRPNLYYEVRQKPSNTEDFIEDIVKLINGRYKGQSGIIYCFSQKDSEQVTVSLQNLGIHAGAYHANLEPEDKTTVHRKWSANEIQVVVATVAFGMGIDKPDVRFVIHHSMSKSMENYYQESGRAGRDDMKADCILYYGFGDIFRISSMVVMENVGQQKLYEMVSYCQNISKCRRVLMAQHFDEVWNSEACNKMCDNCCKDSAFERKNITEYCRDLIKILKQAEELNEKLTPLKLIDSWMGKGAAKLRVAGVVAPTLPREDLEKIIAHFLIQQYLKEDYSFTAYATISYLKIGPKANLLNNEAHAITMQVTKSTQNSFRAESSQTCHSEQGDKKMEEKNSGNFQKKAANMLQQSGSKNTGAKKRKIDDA
#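 50 nM RECQ1T1 preincubated 15 min with compound in Tris pH 8.0 buffer with MgCl2, DTT, Tween-20 and 2.5 ug/ml poly(dI-dC); started with 200 nM TAMRA/BHQ-2 forked duplex and 2 mM ATP. Unwinding read as fluorescence (525/598 nm), two reads 2 h apart.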
# FEN1 inh: qHTS Assay for the Inhibitors of Human Flap endonuclease 1 (FEN1) | Recombinant FEN1 flap cleavage, fluorescence, 15 min | Potency, µM (series often up to 114 µM), without a hit: at the top dose activity change, negative = inhibition, actives largely listed as inhibitors | hit rate 0.35% among 390,000 | AID 588795, 2011; note: nearly all actives have a fitted effect of over 65% in size
#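 FEN1 at 10 nM preincubated with compounds 15 min at room temperature, then flap DNA substrate added at 50 nM final. Signal read at 0 and 15 min; concentration-response fitted with four-parameter Hill equation.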
# GLS inh: qHTS for Inhibitors of Glutaminase (GLS); Glutaminase kidney isoform, mitochondrial (Homo sapiens), O94925; GLS enzymatic activity, qHTS titration; Potency, µM (series often up to 45.5 µM), for inactives: top-dose activity change, negative = inhibition, actives largely listed as inhibitors; hit rate 0.21% among 410,000; AID 624170, 2012
#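 Two-point fluorescence kinetic (t0, 30 min RT) for hKGA; glutamate detected via glutamate oxidase–HRP–Amplex Red. Substrate: 1 mM L-glutamine solution; buffer 45 mM KH2PO4, pH 8.2.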
# PGK inhibitor: qHTS Assay to Find Inhibitors of Phosphoglycerate Kinase; PGK/GAPDH coupled, Kinase-Glo luminescence, 60 min; Potency, µM (doses to about 57.5 µM), for the others: at the highest dose activity change, negative = inhibition, actives largely listed as inhibitors; hit rate 0.043% among 380,000; AID 602233, 2012; note: nearly all actives have a fitted effect of over 60% in size
#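 Luminescent ATP detection (Kinase-Glo Plus) follows a 60-minute room-temperature incubation, with wells lacking PGK as controls. Buffer: 100 mM TEA (pH 7.6), 5 mM MgCl2, 0.01% Tween-20. Coupling enzyme GAPDH (100 nM final) supplies unstable 1,3-BPG in-well.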
# * = called active by the depositor; i = inactive; ? = inconclusive; . = no result given; ! = repeats disagree; [ ] = dose if it differs, or a comment. Calls come from the whole dose curve; as a rule, active = well fitted curve in the direction sought with a large enough effect; inconclusive = small, poorly fitted or top-dose-only effect, or another doubt; inactive = no such curve, though single readings can be large; an effect the other way counts as inactive or inconclusive. Unless noted, % is set by controls: 0 for no effect and ±100 for the full control effect; potency is the fitted concentration of half-maximal effect.
SMILES,APE1 inh,BLM inh,RECQ1 helicase,FEN1 inh,GLS inh,PGK inhibitor
O=C(C[n+]1cccc(Br)c1)c1ccc(F)cc1,.,.,.,11.1%,.,.
O=C1NC2c3c(I)sc(I)c3C(=O)C2O1 (stereo unspecified),.,.,.,-14.0%,7.8%,-4.1%
O=C(CN1C(=O)CCSc2ccc(S(=O)(=O)N3CCCC3)cc21)Nc1cccc(Cl)c1,.,-6.2%,.,-1.9%,-1.7%,i
C=C(C)C(=O)Nc1cccc(C2=NOC3(C2)C[C@@H](C(N)=O)N(C(=O)C2(C)CC2)C3)c1 (stereo partly specified),?,3.8%,10µM*,?,28.2µM*,?
CC(=O)Nc1ccc(NC(=O)c2ccc(NC(=O)c3ccccc3)cc2)cc1,12.8%,-12.3%,.,-2.6%,6.4%,i
O=C(O)C1Nc2c(cccc2C(F)(F)F)C2C=CCC12 (stereo unspecified),16.8µM*,-7.1%,.,.,.,.
C#CCOCCOCCOCCNc1nc(N2CCN(C(=O)CCCCCCCCCCNC(=O)[C@H](CCCCN)n3cc(C[C@@H](C)CC)nn3)CC2)nc(N2CCN(C(=O)CCCCCCCCCCNC(=O)[C@H](CCCCN)n3cc(C[C@@H](C)CC)nn3)CC2)n1,.,.,.,22.4µM*,?,-1.2%
C=C(C)C(=O)Nc1cccc(C2=NOC3(C2)C[C@H](C(N)=O)N(C(=O)c2ccccc2)C3)c1 (stereo partly specified),-5.3%,1.4%,i,-17.1%,5.1%,11.2µM*
COc1ccc(N=Nc2ccc(N)nc2N)cc1,7.7%,-7.5%,0.9%,3.0%,15.1%,-6.8%
CC(C)(C)[C@H]1C=C(C(=O)Nc2ccccc2)O[C@@H](OCc2ccc(CO)cc2)C1,-5.4%,-11.5%,28.2µM*,-24.6%,-1.4%,i
CN1CCN(c2ncnc3ccc(-c4ccc5c(c4)OCO5)cc23)CC1,-0.4%,143.8%,-3.7%,.,.,.
NNc1nc2c(Cl)c(Cl)ccc2s1,3.16µM*,-26.9%,-26.9%,?,19.6%,?
COc1cc(C(=O)NC2CCN(C)CC2)ccc1Nc1ncc2c(n1)N(CCc1ccccc1)CCC(=O)N2C,.,.,.,50.1µM*,11.2%,-0.8%
COc1cccc(/C=C/c2nccc3ccccc23)c1OC,.,.,.,1.9%,.,.
C/C=C/c1ccc(O)c(OC)c1,-27.6%,-7.6%,-7.5%,-15.7%,22.0%,-3.1%
C=CCOC(=O)c1cc(-c2ccc(/C=C3\C(=O)NC(=O)C(C#N)=C3C)o2)ccc1Cl,?,?,?,79.4µM*,-27.5%,?
O=C(O)Cc1c[nH]c2ccccc12,.,.,.,2.5%,21.4%,5.8%
COc1cc2c(NC3CCN(C)CC3)nc(N3CCCN(C)CC3)nc2cc1OCCCCN,.,.,.,10µM*,.,.
CCN(CC)CCCOc1cc2nc(N3CCCN(C)CC3)nc(NC3CCN(C)CC3)c2cc1OC,.,.,.,25.1µM*,.,.
COC(CC(=O)NNC(=S)Nc1ccccc1)OC,?,1.3%,14.1µM*,14.1%,0.0%,4.8%
Cn1c(SCCC#N)nnc1-c1ccc(F)cc1,-1.5%,0.8%,i,.,.,.
COc1cc2nc(N3CCCN(C)CC3)nc(Nc3ccncc3)c2cc1OC,.,.,.,14.1µM*,.,.
CC(=O)Nc1cc(NC(C)=O)cc(C(=O)N2CCCC3CCCCC32)c1 (stereo unspecified),16.8µM*,-21.9%,.,-19.7%,?,-7.1%
CO[C@@]1(NC(=O)CSC(F)F)C(=O)N2C(C(=O)O)=C(CSc3nnnn3CCO)CO[C@@H]21,.,.,.,.,1.2%,.
O=C1NCCCc2c1oc1ccc(O)cc21,0.3%,3.1%,8.4%,-9.4%,30.5%,-9.2%
SMILES,APE1 inh,BLM inh,RECQ1 helicase,FEN1 inh,GLS inh,PGK inhibitor
C[n+]1c(/C=C/c2ccnc3ccccc23)cc(/C=C/c2ccnc3ccccc23)c2ccccc21,.,.,.,10µM*,.,.
COc1c(CC=C(C)C)cc(C2CC(=O)c3c(O)cc(O)cc3O2)cc1CC=C(C)C (stereo unspecified),-1.4%,-19.6%,-25.8%,?,17.5%,-2.4%
Cc1ccc(NC(=O)c2cc(-c3cccs3)nc3ccccc23)c(C)c1,.,-1.8%,.,-36.0%,-2.2%,-12.4%
COc1cc2nc(Cl)nc(N3CCN(C)CC3)c2cc1OC,2.4%,3.4%,-2.3%,.,.,.
O=C(O)c1ccc(CSc2n[nH]c(-c3ccco3)n2)cc1,39.8µM*,-3.7%,-7.5%,?,-6.7%,-3.1%
CCOc1ccc(Br)cc1S(=O)(=O)Nc1cccc(S(=O)(=O)Nc2ccccc2C(=O)O)c1,-7.0%,.,.,10.9%,2.4%,-5.8%
COc1ccc(CNC(=O)CCNS(=O)(=O)c2ccc3c(c2)CCCC(=O)N3)cc1,.,-0.5%,.,16.5%,-10.7%,0.4%
COC(=O)/C(C#N)=C/c1ccc(-c2ccc(S(N)(=O)=O)cc2)o1,-4.4%,1.1%,3.16µM*,-3.9%,-1.3%,i
NC(=O)c1ccc(N2CCN(c3ccccc3O)CC2)c([N+](=O)[O-])c1,-1.8%,-4.1%,-0.8%,-1.7%,11.2µM*,-1.7%
Cn1c(=O)c(Nc2ccc(Cl)cc2)c2c3c(cccc31)C(=O)c1ccccc1-2,50.7%,-15.7%,28.2µM*,-10.4%,-14.9%,-5.3%
C=C(C)C(=O)Nc1cccc(C2=NOC3(C2)C[C@@H](C(N)=O)N(C(=O)c2cc([N+](=O)[O-])cc([N+](=O)[O-])c2C)C3)c1 (stereo partly specified),-3.9%,-4.2%,i,0.8%,?,11.2µM*
CC(C)C[C@@H](CN(C)N=O)N(C[C@H](Cc1ccccc1)N(CCc1ccccc1)N=O)N=O,0.3%,-6.3%,3.98µM*,11.8%,2.0%,-10.0%
COc1cccc(C(=O)Nc2ccc(Cl)c(-c3nc4ccccc4[nH]3)c2)c1,.,-3.6%,.,-2.4%,-0.3%,.
O=C(c1cc2ccccc2[nH]1)c1cc2cc(O)ccc2[nH]1,.,.,.,-7.4%,.,.
O=C(COC(=O)c1ccc([N+](=O)[O-])s1)Nc1ccc(Cl)cn1,12.7%,-17.8%,-13.3%,-2.5%,3.7%,3.2%
COc1ccc(-n2ncc(C(=O)N3CCN(c4ccccn4)CC3)c2C2CCN(C(=O)OC(C)(C)C)CC2)cc1,.,0.9%,.,5.9%,2.4%,-3.5%
O=C(O)c1ccc(CSc2nnc(-c3cccc(S(=O)(=O)NC4CCCC4)c3)n2-c2ccc(F)cc2)cc1,61.4%,.,.,.,.,.
